# From article PMC5540273 (PLoS ONE, 2017)
# Read-outs that look alike come from different tables or passages of the source.
# Tests used:
# LTK = details: n = 1
# JNK3 = system: T1, JNK3; details: concentration: 1 μM, replicates: in singlicate; n = 1
# T1 construct: gene MAPK10
# KIT-autoinhibited = details: concentration: 1 μM, replicates: in singlicate; n = 1
# KIT = details: concentration: 1 μM, replicates: in singlicate; n = 1
# LATS1 = details: concentration: 1 μM, replicates: in singlicate; n = 1
# LATS2 = details: concentration: 1 μM, replicates: in singlicate; n = 1
# LCK = details: concentration: 1 μM, replicates: in singlicate; n = 1
# LIMK1 = details: concentration: 1 μM, replicates: in singlicate; n = 1
# LIMK2 = details: concentration: 1 μM, replicates: in singlicate; n = 1
# LKB1 = system: T2, LKB1; details: concentration: 1 μM, replicates: in singlicate; n = 1
# T2 construct: gene STK11
# LOK = system: T3, LOK; details: concentration: 1 μM, replicates: in singlicate; n = 1
# T3 construct: gene STK10
# LRRK2 = details: concentration: 1 μM, replicates: in singlicate; n = 1
# LYN = details: concentration: 1 μM, replicates: in singlicate; n = 1
# LZK = system: T4, LZK; details: concentration: 1 μM, replicates: in singlicate; n = 1
# T4 construct: gene MAP3K13
# MAK = details: concentration: 1 μM, replicates: in singlicate; n = 1
# MAP3K15 = details: concentration: 1 μM, replicates: in singlicate; n = 1
# MAP3K1 = details: concentration: 1 μM, replicates: in singlicate; n = 1
# MAP3K2 = details: concentration: 1 μM, replicates: in singlicate; n = 1
# MAP3K3 = details: concentration: 1 μM, replicates: in singlicate; n = 1
# MAP3K4 = details: concentration: 1 μM, replicates: in singlicate; n = 1
# [1] = concentration: 1 μM, replicates: in singlicate
# 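Further: KINOMEscan kinase panel screen.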
structure (smiles),measurement,setting,value
CS(=O)(=O)Cc1ccc(Nc2nccc(-c3c(-c4cccc(NC(=O)C5CCCCC5)c4)nn4ncccc34)n2)cc1 [GSK350559],%Inh,LTK; 1 µM,0%
COc1ccc(Nc2nccc(N3CCC(NC(=O)C(C)c4ccc(Cl)cc4)CC3)n2)cc1 (stereo not drawn) [GSK1379812],%Inh,JNK3,10%
same,%Inh,KIT-autoinhibited,0%
same,%Inh,KIT,15%
same,%Inh,LATS1,32%
same,%Inh,LATS2,100%
same,%Inh,LCK,38%
same,%Inh,LIMK1,2%
same,%Inh,LIMK2,18%
same,%Inh,LKB1,11%
same,%Inh,LOK,0%
same,%Inh,LRRK2,0%
same,%Inh,LTK; [1],27%
same,%Inh,LYN,0%
same,%Inh,LZK,36%
same,%Inh,MAK,64%
same,%Inh,MAP3K15,0%
same,%Inh,MAP3K1,12%
same,%Inh,MAP3K2,0%
same,%Inh,MAP3K3,0%
same,%Inh,MAP3K4,15%
FC(F)(F)c1ccccc1-c1cc(-c2c[nH]nc2-c2ccccn2)ccn1 [GW679396],%Inh,JNK3,40%
same,%Inh,KIT-autoinhibited,0%
same,%Inh,KIT,3%
same,%Inh,LATS1,0%
same,%Inh,LATS2,0%
same,%Inh,LCK,17%
same,%Inh,LIMK1,0%
same,%Inh,LIMK2,0%
same,%Inh,LKB1,11%
same,%Inh,LOK,0%
same,%Inh,LRRK2,1%
same,%Inh,LTK; [1],5%
same,%Inh,LYN,0%
same,%Inh,LZK,11%
same,%Inh,MAK,35%
same,%Inh,MAP3K15,0%
same,%Inh,MAP3K1,11%
same,%Inh,MAP3K2,0%
same,%Inh,MAP3K3,0%
same,%Inh,MAP3K4,24%
COC(=O)C(Cc1ccccc1)NC(=O)NC1CCN(c2ccnc(Nc3ccc(F)cc3)n2)C1 (stereo not drawn) [GSK1379714],%Inh,JNK3,0%
same,%Inh,KIT-autoinhibited,9%
same,%Inh,KIT,11%
same,%Inh,LATS1,0%
same,%Inh,LATS2,15%
same,%Inh,LCK,21%
same,%Inh,LIMK1,0%
same,%Inh,LIMK2,9%
same,%Inh,LKB1,21%
same,%Inh,LOK,3%
same,%Inh,LRRK2,0%
same,%Inh,LTK; [1],0%
same,%Inh,LYN,22%
same,%Inh,LZK,23%
same,%Inh,MAK,35%
same,%Inh,MAP3K15,0%
same,%Inh,MAP3K1,0%
same,%Inh,MAP3K2,0%
same,%Inh,MAP3K3,0%
same,%Inh,MAP3K4,0%
Fc1ccc(-c2nc[nH]c2-c2ccncc2)cc1 [SB-217360],%Inh,JNK3,98.6%
same,%Inh,KIT-autoinhibited,21%
same,%Inh,KIT,0%
same,%Inh,LATS1,0%
same,%Inh,LATS2,0%
same,%Inh,LCK,25%
same,%Inh,LIMK1,0%
same,%Inh,LIMK2,0%
same,%Inh,LKB1,0%
same,%Inh,LOK,16%
same,%Inh,LRRK2,0%
same,%Inh,LTK; [1],0%
same,%Inh,LYN,0%
same,%Inh,LZK,0%
same,%Inh,MAK,5%
same,%Inh,MAP3K15,3%
same,%Inh,MAP3K1,0%
same,%Inh,MAP3K2,18%
same,%Inh,MAP3K3,0%
same,%Inh,MAP3K4,0%
Nc1nccc(-c2c(-c3ccc(F)cc3)ncn2C2CCN(Cc3ccccc3)CC2)n1 [SB-219980],%Inh,JNK3,95.4%
same,%Inh,KIT-autoinhibited,0%
same,%Inh,KIT,0%
same,%Inh,LATS1,13%
same,%Inh,LATS2,0%
same,%Inh,LCK,0%
same,%Inh,LIMK1,13%
same,%Inh,LIMK2,0%
same,%Inh,LKB1,36%
same,%Inh,LOK,18%
same,%Inh,LRRK2,0%
same,%Inh,LTK; [1],11%
same,%Inh,LYN,0%
same,%Inh,LZK,0%
same,%Inh,MAK,0%
same,%Inh,MAP3K15,0%
same,%Inh,MAP3K1,0%
same,%Inh,MAP3K2,29%
same,%Inh,MAP3K3,0%
same,%Inh,MAP3K4,0%
Cc1ccc(NC(=O)Nc2ccccc2)cc1-c1ccc(C(=O)Nc2ccncc2)cc1 [GSK1398471],%Inh,JNK3,8%
same,%Inh,KIT-autoinhibited,0%
same,%Inh,KIT,99.7%
same,%Inh,LATS1,0%
same,%Inh,LATS2,0%
same,%Inh,LCK,35%
same,%Inh,LIMK1,18%
same,%Inh,LIMK2,0%
same,%Inh,LKB1,0%
same,%Inh,LOK,25%
same,%Inh,LRRK2,0%
same,%Inh,LTK; [1],0%
same,%Inh,LYN,66%
same,%Inh,LZK,0%
same,%Inh,MAK,17%
same,%Inh,MAP3K15,0%
same,%Inh,MAP3K1,8%
same,%Inh,MAP3K2,0%
same,%Inh,MAP3K3,0%
same,%Inh,MAP3K4,0%
CNCc1ccc2nc(NC(=O)c3ccc(C(C)(C)C)cc3)cn2c1,%Inh,JNK3,14%
same,%Inh,KIT-autoinhibited,20%
same,%Inh,KIT,69%
same,%Inh,LATS1,2%
same,%Inh,LATS2,6%
same,%Inh,LCK,2%
same,%Inh,LIMK1,5%
same,%Inh,LIMK2,0%
same,%Inh,LKB1,31%
same,%Inh,LOK,0%
same,%Inh,LRRK2,10%
same,%Inh,LTK; [1],12%
same,%Inh,LYN,0%
same,%Inh,LZK,0%
same,%Inh,MAK,15%
same,%Inh,MAP3K15,98.9%
same,%Inh,MAP3K1,19%
same,%Inh,MAP3K2,21%
same,%Inh,MAP3K3,0%
same,%Inh,MAP3K4,4%
COc1cc2ncnc(Nc3cccc(Br)c3)c2cc1OC.Cl [GI230329],%Inh,KIT-autoinhibited,0%
same,%Inh,KIT,10%
same,%Inh,LATS1,0%
same,%Inh,LATS2,0%
same,%Inh,LCK,66%
same,%Inh,LIMK1,0%
same,%Inh,LIMK2,0%
same,%Inh,LKB1,10%
same,%Inh,LOK,36%
same,%Inh,LRRK2,0%
same,%Inh,LTK; [1],0%
same,%Inh,LYN,67%
same,%Inh,LZK,38%
same,%Inh,MAK,34%
same,%Inh,MAP3K15,0%
same,%Inh,MAP3K1,2%
same,%Inh,MAP3K2,33%
same,%Inh,MAP3K3,29%
same,%Inh,MAP3K4,4%
c1ccc(-c2ccnc3[nH]ccc23)cc1 [SB-693578],%Inh,JNK3,11%
same,%Inh,KIT-autoinhibited,0%
same,%Inh,KIT,1%
same,%Inh,LATS1,0%
same,%Inh,LATS2,53%
same,%Inh,LCK,7%
same,%Inh,LIMK1,6%
same,%Inh,LIMK2,0%
same,%Inh,LKB1,0%
same,%Inh,LOK,0%
same,%Inh,LRRK2,44%
same,%Inh,LTK; [1],0%
same,%Inh,LYN,0%
same,%Inh,LZK,11%
same,%Inh,MAK,0%
same,%Inh,MAP3K15,26%
same,%Inh,MAP3K1,19%
same,%Inh,MAP3K2,50%
same,%Inh,MAP3K3,5%
same,%Inh,MAP3K4,12%
